From PubChem BioAssay (NCI)
Compounds without any hit were thinned out: in the full panel of roughly 83,000, 20% have a hit.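 Results are percent growth after 48 hours of single-concentration exposure. 100 means growth as in untreated cells, lower positive values show inhibition; negative values down to -100 show cell death.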 The source made the active and inactive calls. The calls were made as follows: active = growth percent below 10; inactive = the rest.

These compounds were tested on MDA-MB-468 breast (assay: NCI-60 one-dose screen, 48 h (100 = growth as untreated, 0 = no growth, -100 = all killed)). Conditions: 10 µM unless noted.

| SMILES | growth |
| --- | --- |
| O=S(=O)(NCCNc1cc(-c2cn(-c3ccccc3)nc2-c2cccc(O)c2)ccn1)c1ccc(Br)cc1 | -28.5% (active) |
| Cc1c(-c2noc(-c3ccc([N+](=O)[O-])cc3)n2)no[n+]1[O-] | 104% (inactive) |
| COc1ccc(/C=C2\CCCC3=C2N=C2SC(C)=NN2C3c2ccc(OC)c(OC)c2)cc1OC (configuration not stated) | 12.1% (inactive) |
| Cc1ccc(S(=O)(=O)NCCCNc2nccc(-c3c(-c4cccc(F)c4)nc4occn34)n2)cc1 | 55.6% (inactive) |
| Cc1cc(NS(=O)(=O)c2ccc(NC(=O)CSc3nc4ccccc4c(=O)n3-c3ccccc3)cc2)no1 | 91% (inactive) |
| CC(C)=CCC[C@](C)(O)[C@H]1CC[C@]2(C)[C@@H]1CC[C@@H]1[C@@]3(C)CC/C(=N/O)C(C)(C)[C@@H]3CC[C@]12C | -26.3% [100 µM] (active) |
| CCCCCCCCCCCCOC(=O)/C=C\C(=O)NC(N)=O | 82.1% (inactive) |
| C=C(C)[C@@H]1CC[C@]2(C(=O)n3ccnc3)CC[C@]3(C)[C@H](CC[C@@H]4[C@@]5(C)CCCNC(C)(C)[C@@H]5CC[C@]43C)[C@@H]12 | -11.1% (active) |
| O=C(Nc1cccc2c1C(=O)c1cccc(Nc3cccc4c3C(=O)c3cccc(NC(=O)c5ccccc5)c3C4=O)c1C2=O)c1ccccc1 | 126% (inactive) |
| COc1cc(C2CC(c3ccc4c(c3)OCO4)=NN2c2ccccc2)cc(OC)c1OC (configuration not stated) | 75.7% (inactive) |
| O=C(c1cccc(F)c1)n1ccc2cc(NC(=S)Nc3cccnc3)ccc21 | 91.9% (inactive) |
| CCC1=Cc2c(OC)cccc2OC12C=Cc1c(OC)cccc1O2 (configuration not stated) | 54% (inactive) |
